Laboratory results: PubChem BioAssay AID463173 (ICCB-Longwood Screening Facility, Harvard Medical School, 2010)
In all, about 52,000 compounds went through this assay and about 4,300 (8.3%) were called active. This excerpt belongs to a sample that is enriched for actives. Values without a mark were called inactive. Cut-off read from the data, not from the text of the source: active = survival mostly below about 52% (no sharp cut-off); inactive = mostly above about 56%.

Each molecule was assayed on DeltatarO mutant (assay: S. aureus survival, RN4220 and DeltatarO strains – OD600, teichoic acid synthesis inhibitors, primary screen (AID 463173)). Details: S. aureus RN4220 wild type/DeltatarO growth, OD600, 18 h, stronger effect = lower value, screened at 18.75 µg/mL (by protocol).
With `O=C(CN1N=C(c2ccc(Cl)cc2)CCC1=O)NCCc1ccc(Cl)cc1` the survival was 94%.
`C#CCOc1ccc(-c2nnc(Nc3cccc(C)c3)c3ccccc23)cc1` was tested, and the survival was 31% (active).
`COc1cccc(CNC(=O)c2nn(C)c3c2CS(=O)(=O)c2ccccc2-3)c1` showed a survival of 74%.
With `CCC(=O)Oc1c(Sc2ccc(Cl)cc2)c(C)nn1-c1ccccc1` the survival was 13% (active).
In the case of `COc1ccccc1NC(=O)C1=C(C)Nc2nnnn2C1c1cc(Br)c(O)c(OC)c1` (configuration not stated), the survival is reported as 55% (active).
`COc1ccccc1CN1CCN(C(CC(C)C)c2nnnn2Cc2ccc(F)cc2)CC1` (configuration not stated) showed a survival of 85%.
`COCCNC(=O)CSc1c2c(nc3cc(Cl)ccc13)CCCC2` was tested, and the survival was 71%.
`COc1ccc(NC(=O)CSc2nc3cc(OC)c(OC)cc3c3nc(-c4ccccc4)nn23)cc1Cl` was tested, and the survival was 123%.
`COc1ccc(OC)c(NC(=O)C2CCN(S(=O)(=O)c3ccc(C)cc3)CC2)c1` showed a survival of 50%.
Molecule `CCOc1ccc(-c2cc(C(=O)NCCc3ccc(Cl)cc3)c3ccccc3n2)cc1` has a survival of 81%.
`COc1cc(NC(=O)CCn2cnc3ccccc3c2=O)cc(OC)c1` was tested, and the survival was 122%.
With `Cc1ccc(CNC(=O)Cn2cc(C(=O)c3ccc(F)cc3)c(=O)c3ccc(C)nc32)cc1` the survival was 52% (active).
`O=C(Cc1ccccc1)N(Cc1cccnc1)c1nc2ccc(F)cc2s1` gave a survival of 86%.
Work on `Cc1ccc(Cn2nnc3c(=O)[nH]c(C4CCCN(C(=O)c5ccco5)C4)nc32)cc1` (configuration not stated) yielded a survival of 91%.
`COc1cccc(NC(=O)Cn2c(=O)n(-c3cccc(OC)c3)c(=O)c3sc4ccccc4c32)c1` was tested, and the survival was 65%.
`Cc1ccc(C)c(NC(=O)c2cnn(-c3cccc(F)c3)c2C2CCN(C(=O)OC(C)(C)C)CC2)c1` showed a survival of 122%.
Work on `CN1C(=O)SC(N(CC(N)=O)c2ccccc2)C1=O` (configuration not stated) yielded a survival of 61%.
With `O=C(CNCCCN1CCOCC1)Nc1ccc(OC(F)(F)F)cc1` the survival was 99%.
With `CCOC(=O)c1c(NC(=O)c2cc(OCC)c(OCC)c(OCC)c2)sc2c1CCCCC2` the survival was 65%.
In the case of `COc1ccc2c(c1)CC(C(=O)Nc1ccc(Br)c(C)c1)CO2` (configuration not stated), the survival is reported as 70%.
In the case of `Cc1ccc2c(=O)cc(C(=O)Nc3ccc(S(=O)(=O)N4CCCCC4)cc3)oc2c1C`, the survival is reported as 90%.
With `CN(Cc1ccccc1)S(=O)(=O)c1ccc(F)c(C(=O)Nc2cc(Cl)cc(Cl)c2)c1` the survival was 87%.
`CCc1cccc(-n2c(=O)c3cccnc3n2CC(=O)Nc2ccc(OC)c(Cl)c2)c1` showed a survival of 104%.
In the case of `O=C(Nc1cccc2cccnc12)c1ccc(-c2cccc(Cl)c2)o1`, the survival is reported as 3% (active).
`Cc1ccc(-n2ncc3c(N4CCN(C)CC4)ncnc32)cc1Cl` showed a survival of 96%.
With `Cc1cc(C)n(C(=O)CNC(=O)Cc2ccccc2)n1` the survival was 89%.
With `COc1ccc(C2C=C(c3ccccc3)Nc3nc(NC(=O)/C=C/c4ccccc4OC)nn32)cc1` (configuration not stated) the survival was 52% (active).
`Cc1cccc(N(C)S(=O)(=O)c2cc(-c3cnc(C4CC4)o3)ccc2C)c1` was tested, and the survival was 100%.
With `CCCc1nc2nc(C)c(NS(=O)(=O)c3ccc(C)c(C)c3)c(=O)n2[nH]1` the survival was 129%.
For `Cc1cc(C)c(/C=C/c2onc(C)c2S(=O)(=O)N2CCC(C(=O)NCCc3ccccc3)CC2)c(C)c1`, the survival was 94%.
With `O=C(Nc1ccccc1Cl)N1CCc2ccccc2C1` the survival was 91%.
`Cc1ccc(CNS(=O)(=O)c2ccc(C(=O)N(C)C)s2)cc1` was tested, and the survival was -4% (active).
`Cc1cccc(N2CCN(C(=O)C3CCN(c4ncnc5c4nc4n5CCCCC4)CC3)CC2C)c1` (configuration not stated) was tested, and the survival was 6% (active).
With `CCN(C1CCCCC1)S(=O)(=O)c1ccc(S(=O)(=O)NC2CC2)cc1` the survival was 90%.
`O=C(NCCS(=O)(=O)N1CCN(c2cccc(Cl)c2)CC1)C(c1ccccc1)c1ccccc1` was tested, and the survival was 72%.
`COc1ccc(Nc2nnc(-c3ccc(C)c(S(N)(=O)=O)c3)c3ccccc23)cc1` showed a survival of 70%.
In the case of `CC(=O)c1ccc(NC(=O)C(Cc2ccccc2)NS(=O)(=O)c2ccc3c(c2)CCC(=O)N3)cc1` (configuration not stated), the survival is reported as 84%.
`COc1cc(NC(=O)C2CCCN(S(=O)(=O)c3ccc4c(c3)CCCC(=O)N4)C2)cc(OC)c1` (configuration not stated) showed a survival of 94%.
Work on `Cc1oc(CC(C)C)cc1C(=O)O` yielded a survival of 104%.
With `CC(C)CC(C(N)=O)N1C(=O)c2ccccc2C1=O` (configuration not stated) the survival was 84%.
In the case of `Cc1ccsc1CN(C(=O)COc1cccc(C)c1C)C1CCS(=O)(=O)C1` (configuration not stated), the survival is reported as 82%.
`CC1CCCCN1C(=O)Cn1nnc2c(cnn2-c2ccccc2)c1=O` (configuration not stated) showed a survival of 79%.
Work on `Cc1ccc2cccc(NC(=O)C(C)Oc3ccc(C)c(C)c3)c2n1` (configuration not stated) yielded a survival of 56%.
Work on `CCCCNC(=O)C1CCC(Cn2c(=O)c3sccc3n(Cc3ccccc3)c2=O)CC1` (configuration not stated) yielded a survival of 71%.
With `O=c1c2ccc(N3CCOCC3)c3cccc(c32)c2nc3ccccc3n12` the survival was 90%.
In the case of `CC(C)(C)OC(=O)N1CCC(c2c(C(=O)NCCN3CCc4ccccc4C3)cnn2-c2ccc(F)cc2)CC1`, the survival is reported as 68%.
For `CCc1ccc(-c2cc(C)no2)cc1S(=O)(=O)Nc1ccc(Cl)cn1`, the survival was 17% (active).
`CC1C(=NO)C(C)C(c2ccccc2)NC1c1ccccc1` (configuration not stated) showed a survival of 99%.
With `O=C(CCCn1c(=O)c2cccn2c2cccnc21)NCCc1ccc(Cl)cc1` the survival was 63%.
`COc1ccccc1N1CCN(Cc2cc(COC(C)C)c3cccnc3c2O)CC1` gave a survival of 84%.
In the case of `Cc1ccc2ncc(C(=O)N3CCN(c4ccccc4F)CC3)c(=O)n2c1`, the survival is reported as 102%.
In the case of `COc1ccc(OC)c(-c2cc(C(=O)NC(C)c3ccccc3)no2)c1` (configuration not stated), the survival is reported as -14% (active).
With `CCn1cnc2sc(C(=O)Nc3ccccc3)c(C)c2c1=O` the survival was 87%.
For `CCn1c2c(c(=O)n3ncc(C(=O)Nc4ccc(OC(F)(F)F)cc4)c13)CN(Cc1ccc(OC)cc1)CC2`, the survival was 94%.
For `CCc1ccc(NC(=O)CSc2nc3ncccc3[nH]2)cc1`, the survival was 86%.
With `CCOc1ccccc1N(C)C(=O)c1sc2nc3n(c(=O)c2c1C)CCCC3` the survival was 64%.
Work on `CCOC(=O)c1cccc(NC(=O)CCC(=O)N2CC(C)Oc3ccc(C)cc32)c1` (configuration not stated) yielded a survival of 51%.
In the case of `CCOCN(C(=O)Cn1c(C)nc2ccccc21)c1c(C)cccc1CC`, the survival is reported as 125%.
`CSc1ccc(CNC(=O)CCn2ccc3cc(S(=O)(=O)N4CCC(C)CC4)ccc32)cc1` gave a survival of 88%.
`Cc1ccc(NC(=O)CCS(=O)(=O)c2cccc3nonc23)cc1Cl` was tested, and the survival was 71%.
In the case of `Cc1ccc(NC(=O)CCn2c(=O)c3cccn3c3ccccc32)cc1C`, the survival is reported as 46% (active).
In the case of `CS(=O)(=O)c1ncc(Cl)c(C(=O)N(Cc2ccc(Cl)cc2)Cc2ccco2)n1`, the survival is reported as 4% (active).
